Results on nine compounds are retold here after PubChem BioAssay (NCATS).

Unmarked numbers belong to inactive results. Results filed as inconclusive are left out. The source made the active and inactive calls. Unless noted, calls follow the shape of the dose curve; as a rule, active = well fitted curve in the direction sought with a large enough effect; inconclusive = small, poorly fitted or top-dose-only effect, or another doubt; inactive = no such curve, though single readings can be large; an effect the other way counts as inactive or inconclusive.

The target in assay [1] is Rap guanine nucleotide exchange factor 3 (Homo sapiens) (UniProt O95398). The assay is described as follows: Confirmatory qHTS for antagonist of cAMP-regulated guanine nucleotide exchange factor 3 (EPAC1) (AID 1645880). Also: nearly all actives have a fitted effect of over 55% in size. Also: potency is read from the fitted curve at half-maximal effect.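 As to activity, negative = inhibition: plate controls were DMSO only for no effect and full effect of the ATA control for full effect.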 The settings on record: EPAC1 Rap1B-BODIPY-GDP exchange, fluorescence; activity, negative = inhibition: at 115 µM (top of the series). Put shortly: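 Nucleotide exchange uses 100 nM EPAC1, 250 nM RAP1B-BODIPY-GDP and 50 uM GDP, with compounds in a concentration-titration series. After 5 min at room temperature, fluorescence (480 nm ex/540 nm em) is read every 5 min for 30 min. Data are normalized to control ATA and DMSO.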
Rap guanine nucleotide exchange factor 3 (Homo sapiens), sequence (O95398 whole entry, looked up): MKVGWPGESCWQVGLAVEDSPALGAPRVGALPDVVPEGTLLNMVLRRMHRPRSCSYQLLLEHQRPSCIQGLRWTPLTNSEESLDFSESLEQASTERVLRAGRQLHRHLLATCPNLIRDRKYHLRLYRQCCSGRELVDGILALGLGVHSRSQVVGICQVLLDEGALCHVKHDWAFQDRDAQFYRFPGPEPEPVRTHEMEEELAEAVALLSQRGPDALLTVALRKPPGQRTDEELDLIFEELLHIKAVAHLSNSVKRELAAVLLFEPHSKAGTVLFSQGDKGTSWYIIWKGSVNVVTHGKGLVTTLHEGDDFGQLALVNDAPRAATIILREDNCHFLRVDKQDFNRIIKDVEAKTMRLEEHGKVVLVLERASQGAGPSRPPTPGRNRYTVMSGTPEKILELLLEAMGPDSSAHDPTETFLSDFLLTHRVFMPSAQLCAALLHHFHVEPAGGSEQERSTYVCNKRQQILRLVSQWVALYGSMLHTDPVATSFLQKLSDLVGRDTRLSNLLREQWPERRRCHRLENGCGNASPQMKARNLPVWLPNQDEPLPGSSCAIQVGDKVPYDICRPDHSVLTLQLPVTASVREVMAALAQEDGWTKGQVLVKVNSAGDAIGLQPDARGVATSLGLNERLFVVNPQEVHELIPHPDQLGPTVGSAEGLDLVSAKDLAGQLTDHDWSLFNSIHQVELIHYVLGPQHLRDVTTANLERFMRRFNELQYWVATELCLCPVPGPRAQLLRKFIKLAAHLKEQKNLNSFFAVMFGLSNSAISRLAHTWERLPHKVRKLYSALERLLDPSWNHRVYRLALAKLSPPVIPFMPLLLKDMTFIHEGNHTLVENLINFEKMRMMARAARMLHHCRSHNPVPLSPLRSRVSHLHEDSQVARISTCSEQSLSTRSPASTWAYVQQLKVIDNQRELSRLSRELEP

Assay [2] shares this target. Nature of the assay: Confirmatory qHTS for agonist of cAMP-regulated guanine nucleotide exchange factor 3 (EPAC1) (AID 1645881). Also: nearly all actives have a fitted effect of over 75% in size. Also: potency is read from the fitted curve at half-maximal effect.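 As to activation: EPAC1 catalysed release of BODIPY-GDP from Rap1B seen as fluorescence loss; 100% = effect of cAMP agonist control.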
Assay [3] concerns the target Rap guanine nucleotide exchange factor 4 (Homo sapiens) (UniProt Q8WZA2). Nature of the assay: Confirmatory qHTS for agonist of cAMP-regulated guanine nucleotide exchange factor 4 (EPAC2) (AID 1645884).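 Also: nucleotide exchange releases bodipy-GDP from Rap1 and this lowers its fluorescence; nearly all actives have a fitted effect of over 65% in size.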 Also: potency is read from the fitted curve at half-maximal effect. As to activation: % is scaled to controls: 0 for no effect and ±100 for the full control effect.
Assay [4] addresses Rap guanine nucleotide exchange factor 3 (Homo sapiens) (UniProt O95398). Nature of the assay: Counterscreen qHTS for antagonist of cAMP-regulated guanine nucleotide exchange factor 3 (EPAC1) (AID 1645888).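 Also: fluorescence loss as bound BODIPY-GDP is released from Rap1B; % of control where 0% means no effect.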 Put shortly: (§1)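 Rap1B–BODIPY-GDP (250 nM) with 50 uM GDP; compounds pin-transferred to 9.74 nM–152 uM final (activator) or from 7.32 nM upwards (inhibitor). Fluorescence Ex/Em 480/540 nm read at 5 and 30 min, then after adding cAMP or buffer, at room temperature.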
A general note: A counterscreen serves to expose hits that act by an unwanted route or on another target.

The target in assay [5] is Tumor susceptibility gene 101 protein (Homo sapiens) (UniProt Q99816). The assay is described as follows: qHTS Assay for Iinhibitors of HIV-1 Budding by Blocking the Interaction of PTAP/TSG101: Hit Validation (AID 651600). Also: nearly all actives have a fitted effect of over 70% in size. Also: potency is read from the fitted curve at half-maximal effect. A digest of the protocol:
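FITC-PTAP peptide (50 nM final) binding to Tsg101 binding domain (10 uM final) was measured by polarization after 20 min at r.t. with compounds, in 10 mM HEPES pH 7.5 buffer with 0.15 M NaCl and 0.01% Tween 20.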
In general terms: qHTS replaces the single test concentration by a dilution series.

The target in assay [6] is Rap guanine nucleotide exchange factor 4 (Homo sapiens) (UniProt Q8WZA2). Nature of the assay: Confirmatory qHTS for antagonist of cAMP-regulated guanine nucleotide exchange factor 4 (EPAC2) (AID 1645885). Also: % is scaled to controls: 0 for no effect and ±100 for the full control effect; nearly all actives have a fitted effect of over 25% in size.
Rap guanine nucleotide exchange factor 4 (Homo sapiens), sequence (Q8WZA2 whole entry, looked up): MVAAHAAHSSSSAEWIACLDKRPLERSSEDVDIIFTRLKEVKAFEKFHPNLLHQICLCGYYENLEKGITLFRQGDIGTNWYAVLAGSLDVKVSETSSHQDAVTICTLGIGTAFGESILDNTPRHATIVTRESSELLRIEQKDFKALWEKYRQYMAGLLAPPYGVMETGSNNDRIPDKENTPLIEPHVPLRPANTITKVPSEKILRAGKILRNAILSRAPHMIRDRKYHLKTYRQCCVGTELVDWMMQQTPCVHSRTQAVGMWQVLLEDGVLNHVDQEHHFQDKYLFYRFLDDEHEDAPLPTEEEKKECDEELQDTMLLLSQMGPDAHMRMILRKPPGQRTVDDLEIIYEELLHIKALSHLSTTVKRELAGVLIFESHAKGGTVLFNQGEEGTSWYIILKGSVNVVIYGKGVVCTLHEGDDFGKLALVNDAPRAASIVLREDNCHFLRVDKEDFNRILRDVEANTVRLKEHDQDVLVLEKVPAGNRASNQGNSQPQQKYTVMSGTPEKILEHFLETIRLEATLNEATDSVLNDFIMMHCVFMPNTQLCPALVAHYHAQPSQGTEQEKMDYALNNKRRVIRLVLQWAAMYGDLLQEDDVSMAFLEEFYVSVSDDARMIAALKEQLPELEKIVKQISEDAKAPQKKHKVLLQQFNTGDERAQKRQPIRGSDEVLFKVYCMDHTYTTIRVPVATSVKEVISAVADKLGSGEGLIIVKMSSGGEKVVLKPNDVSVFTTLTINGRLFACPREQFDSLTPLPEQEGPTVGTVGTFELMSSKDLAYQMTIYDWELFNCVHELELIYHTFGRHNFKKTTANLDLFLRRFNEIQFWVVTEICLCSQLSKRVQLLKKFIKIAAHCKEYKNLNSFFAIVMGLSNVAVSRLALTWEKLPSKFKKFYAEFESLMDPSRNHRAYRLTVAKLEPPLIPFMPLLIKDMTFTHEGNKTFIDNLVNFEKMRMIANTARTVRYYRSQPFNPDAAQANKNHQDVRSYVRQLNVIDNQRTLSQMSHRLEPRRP
For assay [7], the target named is Rap guanine nucleotide exchange factor 3 (Homo sapiens) (UniProt O95398). The assay is described as follows: Counterscreen qHTS for agonist of cAMP-regulated guanine nucleotide exchange factor 3 (EPAC1) (AID 1645889). Also: nearly all actives have a fitted effect of over 40% in size. Also: potency is read from the fitted curve at half-maximal effect. As to activation: % of control where 0% means no effect. Put shortly:
as §1

For assay [8], the target named is Cytochrome P450 3A4 (Homo sapiens) (UniProt P08684). Nature of the assay: qHTS Assay for Inhibitors and Substrates of Cytochrome P450 3A4 (AID 884). Also: potency is read from the fitted curve at half-maximal effect; nearly all actives have a fitted effect of over 50% in size. A digest of the protocol: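 20 nM human CYP3A4 with 25 uM Luciferin-PPXE (at KM) in 200 mM KPO4, preincubated 10 min with compound; NADPH regeneration started a 60 min RT reaction. Luciferin detected by luminescence, normalized to 57 uM ketoconazole as full inhibition.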
Cytochrome P450 3A4 (Homo sapiens), sequence (P08684 whole entry, looked up): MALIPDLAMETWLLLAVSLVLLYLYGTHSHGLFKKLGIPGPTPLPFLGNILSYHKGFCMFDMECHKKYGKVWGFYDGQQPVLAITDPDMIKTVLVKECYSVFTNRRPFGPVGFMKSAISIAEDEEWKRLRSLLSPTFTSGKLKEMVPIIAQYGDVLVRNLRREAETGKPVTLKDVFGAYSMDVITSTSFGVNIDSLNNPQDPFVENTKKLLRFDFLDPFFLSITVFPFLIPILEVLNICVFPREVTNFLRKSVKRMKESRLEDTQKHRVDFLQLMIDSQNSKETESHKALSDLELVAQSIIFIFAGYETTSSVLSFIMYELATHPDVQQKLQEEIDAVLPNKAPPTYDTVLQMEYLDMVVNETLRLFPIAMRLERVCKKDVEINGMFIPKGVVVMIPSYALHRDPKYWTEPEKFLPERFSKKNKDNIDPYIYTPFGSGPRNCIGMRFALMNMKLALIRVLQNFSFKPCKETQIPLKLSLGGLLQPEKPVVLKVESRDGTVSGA

For assay [9] the target is unchanged. Nature of the assay: qHTS Assay for Activators of Cytochrome P450 3A4 (AID 885). Also: nearly all actives have a fitted effect of over 65% in size. Put shortly: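 Human CYP3A4 (20 nM) with Luciferin-PPXE at 25 uM (its KM) in 200 mM KPO4; 10 min compound preincubation, then NADPH regeneration and 60 min reaction at RT. Luciferin read by luminescence; normalized to 57 uM ketoconazole full inhibition.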
A short description of assay [10]: Confirmation and Secondary Assay for Modulators of Hemoglobin Beta Chain Splicing at IVS2 654 locus (AID 910).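 Also: HeLa cells stably carrying EGFP split by mutant beta-globin IVS2-654 intron; % of control where 0% means no effect.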 A digest of the protocol: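 HeLa cells stably expressing EGFP interrupted by β-globin IVS2-654 intron, seeded overnight in Opti-MEM/2% FCS, then treated 2 days at 37 °C. Restored splicing read as total peak GFP intensity per well by laser scanning cytometry (488 nm excitation, 500–520 nm emission); 500 nM antisense PNA as control.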

A short description of assay [11]: Confirmation and Secondary Assay for Modulators of Hemoglobin Beta Chain Splicing at IVS2 705 locus (AID 930).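 Also: HeLa cells stably expressing the EGFP-705 splicing reporter; GFP fluorescence per well restored by corrected splicing of the IVS2-705 intron in EGFP; % of control where 0% means no effect.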 A digest of the protocol:
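Splice-correction reporter: EGFP cDNA split by beta-globin intron 2 bearing the 705 mutation, stably in HeLa. Compound incubation 2 days, 37C; fluorescent objects 5-250 µm summed per well.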

Assay [12] in a line: AP1 Signaling Pathway (AID 357; active = well fitted curve in either direction with a large enough effect, not every such curve was filed as active;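 also: ME-180 reporter cells stimulated with EGF at its EC50 level; % is scaled to controls: 0 for no effect and ±100 for the full control effect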). Conditions: ME-180 AP-1-bla reporter, EGF-induced, beta-lactamase ratio, 5 h; at 7.69 µM (top of the series) unless noted. A digest of the protocol:
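AP-1-bla ME-180 cells, Opti-MEM + 0.5% dialyzed FBS, plated overnight 37 °C. Cpd titration + EC50 EGF, 5 h 37 °C. CCF4 2.5 h RT; ex 405, em 460/530 ratio → %activity, AC50.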

Assay [13] concerns the target Cytochrome P450 1A2 (Homo sapiens) (UniProt P05177). The assay is described as follows: p450-cyp1a2 (AID 410; calls by dose curve; also: potency is read from the fitted curve at half-maximal effect). Put shortly:
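20nM CYP1A2 with 100uM Luciferin-ME (at Km) in 100mM KPO4; compound preincubated 10 min, NADPH regeneration added, 60 min at room temperature. Luciferin quantified by luminescence after detection reagent; normalized to 57 uM furafylline.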

Assay [14] is described as follows: NFAT Signaling Pathway (AID 444; active = well fitted curve in either direction with a large enough effect, not every such curve was filed as active;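 also: carbachol stimulus at about its EC50 of 1 µM final; % is scaled to controls: 0 for no effect and ±100 for the full control effect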). The settings on record: Jurkat NFAT-bla M1, carbachol, beta-lactamase ratio, 5 h; at 7.69 µM (top of the series) unless noted. Put shortly:
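Jurkat cells with NFAT-driven β-lactamase reporter and co-expressed M1 receptor, stimulated with carbachol (final 1 uM, ~EC50), compound titration, 5 h at 37 °C. CCF4 loaded 1 h at RT; 460/530 nm ratio gave %activity and AC50.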

Assay [15] in a line: Stat Signaling Pathway (AID 446; active = well fitted curve in either direction with a large enough effect, not every such curve was filed as active;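 also: ME-180 cervical cancer cells given 40 pM IL-6 alongside compound; SIE-controlled beta-lactamase reporter measured as 460/530 nm FRET emission ratio; % is scaled to controls: 0 for no effect and ±100 for the full control effect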). Put shortly: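 ME-180 cells carrying a SIE-driven beta-lactamase reporter are stimulated with 40 pM IL-6 for 5 h at 37C in the presence of compound. The 460/530 nm FRET substrate ratio is read after 2.5 h at RT. Data are normalised to 300 pM IL-6 and to 125 nM JAK inhibitor controls.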
The target in assay [16] is Glucocorticoid receptor (Homo sapiens) (UniProt P04150). Nature of the assay: GR-EFC Redistribution (AID 451; calls by dose curve; also: potency is read from the fitted curve at half-maximal effect). The settings on record: CHO-K1 GR-EFC translocation, beta-gal luminescence, 2 h. A digest of the protocol:
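CHO-K1 cells expressing nuclear EA and GR-ED fragments of b-gal; compounds titrated up to 46 uM final, 2 h at 37 C. GR nuclear translocation read as complemented b-gal luminescence after 1 h RT detection.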

Assay [17] has as its target Cytochrome P450 2C9 (Homo sapiens) (UniProt P11712). The assay is described as follows: qHTS Assay for Inhibitors and Substrates of Cytochrome P450 2C9 (AID 883). Also: potency is read from the fitted curve at half-maximal effect; nearly all actives have a fitted effect of over 60% in size. Put shortly:
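10nM CYP2C9 + 100uM Luciferin-H (=KM), 25mM KPO4; cpd 10 min 37C; NADPH regen, 60 min 37C; stop/detect with P450 Glo-Buffer 20 min; luminescence. Norm. to 57uM sulphaphenazole as full inhibition.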

Tumor susceptibility gene 101 protein (Homo sapiens), sequence (Q99816 whole entry, looked up, the tested form may be a part): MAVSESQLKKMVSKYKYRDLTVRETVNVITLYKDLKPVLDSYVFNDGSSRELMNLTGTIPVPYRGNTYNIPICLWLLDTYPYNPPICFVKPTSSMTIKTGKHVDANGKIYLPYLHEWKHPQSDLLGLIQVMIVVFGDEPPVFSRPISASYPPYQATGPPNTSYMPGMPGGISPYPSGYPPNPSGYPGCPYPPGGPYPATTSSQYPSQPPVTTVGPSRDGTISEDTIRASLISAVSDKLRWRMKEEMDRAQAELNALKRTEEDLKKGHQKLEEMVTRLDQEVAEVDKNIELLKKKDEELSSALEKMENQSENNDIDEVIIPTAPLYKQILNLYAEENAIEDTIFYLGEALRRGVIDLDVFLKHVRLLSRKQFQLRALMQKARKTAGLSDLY
Cytochrome P450 2C9 (Homo sapiens), sequence (P11712 whole entry, looked up): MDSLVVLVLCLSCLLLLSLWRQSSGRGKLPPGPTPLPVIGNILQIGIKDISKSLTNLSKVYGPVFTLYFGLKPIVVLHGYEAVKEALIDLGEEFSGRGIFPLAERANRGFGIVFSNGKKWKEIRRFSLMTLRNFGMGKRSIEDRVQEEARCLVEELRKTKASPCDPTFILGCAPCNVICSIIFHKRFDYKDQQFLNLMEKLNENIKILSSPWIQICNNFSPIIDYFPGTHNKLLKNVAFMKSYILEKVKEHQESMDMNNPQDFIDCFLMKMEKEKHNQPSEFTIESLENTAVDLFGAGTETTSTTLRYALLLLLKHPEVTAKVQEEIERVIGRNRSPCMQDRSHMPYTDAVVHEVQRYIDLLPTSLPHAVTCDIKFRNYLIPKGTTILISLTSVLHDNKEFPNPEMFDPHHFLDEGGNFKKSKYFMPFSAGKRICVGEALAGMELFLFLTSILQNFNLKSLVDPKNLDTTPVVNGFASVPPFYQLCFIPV
Cytochrome P450 1A2 (Homo sapiens), sequence (P05177 whole entry, looked up): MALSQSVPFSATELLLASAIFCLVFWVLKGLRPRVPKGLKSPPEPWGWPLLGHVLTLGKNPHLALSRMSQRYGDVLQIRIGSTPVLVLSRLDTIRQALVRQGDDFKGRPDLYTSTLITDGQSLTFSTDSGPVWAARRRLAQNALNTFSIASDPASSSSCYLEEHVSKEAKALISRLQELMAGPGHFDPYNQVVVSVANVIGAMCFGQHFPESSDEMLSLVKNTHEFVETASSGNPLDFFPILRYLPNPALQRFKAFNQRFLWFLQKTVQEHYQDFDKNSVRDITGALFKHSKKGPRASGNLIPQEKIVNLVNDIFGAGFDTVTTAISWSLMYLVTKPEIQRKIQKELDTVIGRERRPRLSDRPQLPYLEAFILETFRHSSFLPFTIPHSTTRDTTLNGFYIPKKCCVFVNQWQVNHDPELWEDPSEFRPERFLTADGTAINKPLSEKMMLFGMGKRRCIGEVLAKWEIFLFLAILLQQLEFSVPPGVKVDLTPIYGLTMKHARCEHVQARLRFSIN
Glucocorticoid receptor (Homo sapiens), sequence (P04150 whole entry, looked up, the tested form may be a part): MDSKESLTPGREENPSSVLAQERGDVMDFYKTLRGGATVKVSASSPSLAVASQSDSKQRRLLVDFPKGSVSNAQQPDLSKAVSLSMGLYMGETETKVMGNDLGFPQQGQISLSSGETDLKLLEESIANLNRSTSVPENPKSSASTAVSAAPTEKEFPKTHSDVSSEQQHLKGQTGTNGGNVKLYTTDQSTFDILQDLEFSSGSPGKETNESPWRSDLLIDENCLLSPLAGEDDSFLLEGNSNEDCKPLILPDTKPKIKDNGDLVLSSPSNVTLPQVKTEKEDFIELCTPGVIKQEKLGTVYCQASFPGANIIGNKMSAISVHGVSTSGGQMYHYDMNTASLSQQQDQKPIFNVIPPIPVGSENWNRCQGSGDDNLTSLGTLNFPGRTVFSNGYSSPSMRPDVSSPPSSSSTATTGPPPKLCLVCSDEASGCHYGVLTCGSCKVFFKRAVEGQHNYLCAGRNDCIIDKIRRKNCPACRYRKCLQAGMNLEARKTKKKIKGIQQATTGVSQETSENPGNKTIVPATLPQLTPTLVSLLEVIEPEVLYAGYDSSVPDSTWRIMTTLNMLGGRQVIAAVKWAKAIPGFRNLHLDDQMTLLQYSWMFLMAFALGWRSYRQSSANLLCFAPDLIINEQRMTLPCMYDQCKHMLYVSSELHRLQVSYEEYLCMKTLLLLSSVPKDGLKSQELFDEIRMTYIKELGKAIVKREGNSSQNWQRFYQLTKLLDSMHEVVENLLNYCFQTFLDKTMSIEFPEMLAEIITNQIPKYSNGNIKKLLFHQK

As for `CCOC(=O)CC1C(=O)NCCN1C(=O)c1cccc(C(F)(F)F)c1` (configuration not stated), the Potency entry in [1], in assay [2], in assay [3] and in assay [4] was “inactive” in each case.
As for `Oc1ccc2ccc3cccc[n+]3c2c1`, the Potency was 4.11 µM (active) in assay [5], 112 µM (active) in assay [2], 100 µM (active) in assay [3] and 39.8 µM (active) in [7]. Further, the Potency result in assay [1] and in assay [6] was “inactive” throughout.
Take `COc1cc2c(cc1OC)C1C(=O)c3ccc4c(c3OC1CO2)C=CC(C)(C)O4` (configuration not stated): the Potency in [8] is 31.6 µM (active). Also, the result in assay [9] was inactive. In addition, the Potency result in assay [10], in assay [11], in assay [1], in assay [2], in assay [3] and in [6] was “inactive” throughout.
On to `COC(=O)C1=C(C)N(CCCC(=O)O)C(=O)NC1c1ccc(-c2ccccc2)cc1` (configuration not stated), for which the Potency entry in assay [1], in [2], in [3] and in [4] was “inactive” each time.
Regarding `O=C(c1cnccn1)N1CCC[C@@]2(CCN(c3cccc(-c4ccccc4)c3)C2)C1`, the figures for the activity change, negative = inhibition in assay [12] and in assay [14] were -18.4% and 7.34%, respectively. The Potency in assay [13] was 25.1 µM (active); in assay [16] it was greater than 46 µM; in [17] it was 7.94 µM (active); in [8], 3.98 µM (active). Moreover, the result in assay [15] and in assay [9] was inactive. For the same compound, the Potency result in assay [1], in [2], in assay [3] and in [6] was “inactive” in each case.
In the case of `CCOC(=O)c1cnc2ccc(OC)cc2c1Nc1ccc(N2CCN(C)CC2)cc1`, the Potency result in [5], in assay [1], in [2] and in [6] was “inactive” throughout. Besides, the activation in assay [3] is 12.5% [at 17.1 µM, percent relative to cAMP agonist control]; in assay [7] it was 12.2% [at 30.8 µM].
For the compound `Nc1[nH]n2c(=O)cc(-c3ccccc3)nc2c1N=Nc1ccc(S(N)(=O)=O)cc1`, the Potency entry in assay [1], in [2], in assay [3] and in assay [4] was “inactive” throughout.
Turning to `CCCOc1ccccc1NC(=O)c1c(-c2ccccc2)noc1C`, the Potency result in [1], in assay [2], in assay [3] and in assay [4] was “inactive” in each case.
For the compound `O=C1/C(=C\c2cc([N+](=O)[O-])ccc2O)SC(=S)N1Cc1ccc(Cl)cc1`, the Potency in [1] is 75.7 µM (active). Further, the Potency result in assay [2], in assay [3] and in assay [4] was “inactive” each time.
